Measurements published in PubChem BioAssay AID1159580 (chemical genetic matrix, 2015).
Screen size: about 5,500 compounds; about 2,000 (36%) were called active. Roughly 18% stayed inconclusive and do not appear here. Rule as the data show it: active = normalized growth mostly below about 0.91 (no sharp cut-off); inconclusive = no clear call, values can overlap the other calls; inactive = mostly above about 0.92. This is one part of the list.

Test: chemical genetic growth profiling, strain panel (AID 1159580);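 also: tested at 20 µM; growth read once vehicle control cultures reached saturation at 30 °C; 1 = growth at the plate median or of vehicle wells; lower values mean less growth of the strain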
Details: growth OD

Measured: normalized growth

CC1=C(C(C)O)C2=NC1C=c1[nH]c(c(C)c1C(C)O)=Cc1[nH]c(c(CCC(=O)O)c1C)C=c1[nH]c(c(C)c1CCC(=O)O)=C2 (stereo not drawn)
inactive: S. cerevisiae deletion strains, locus YJL187C, strain SWE1, active compounds read low 0.995 | S. cerevisiae deletion strains, locus YJR043C, strain POL32, active compounds read low 0.93 | S. cerevisiae deletion strains, locus YJR066W, strain TOR1, active compounds read low 1.02 | S. cerevisiae deletion strains, locus YKL009W, strain mrt4, active compounds read low 1.04 | S. cerevisiae deletion strains, locus YKL068W, active compounds read low 1.01 | S. cerevisiae deletion strains, locus YKL085W, strain MDH1 (second series), active compounds read low 1.02 | S. cerevisiae deletion strains, locus YKL085W, strain MDH1, active compounds read low 1.02 | S. cerevisiae deletion strains, locus YKL160W, strain elf1, active compounds read low 0.99 | S. cerevisiae deletion strains, locus YKL190W, strain CNB1, active compounds read low 1 | S. cerevisiae deletion strains, locus YKR001C, strain vps1, active compounds read low 1 | S. cerevisiae deletion strains, locus YKR026C, strain gcn3, active compounds read low 0.989 | S. cerevisiae deletion strains, locus YKR091W, strain srl3, active compounds read low 1 | S. cerevisiae deletion strains, locus YLL001W, strain dnm1, active compounds read low 0.988 | S. cerevisiae deletion strains, locus YLL026W, active compounds read low 0.992 | S. cerevisiae deletion strains, locus YLL041C, strain sdh2, active compounds read low 0.995 | S. cerevisiae deletion strains, locus YLR027C, strain aat2, active compounds read low 0.982 | S. cerevisiae deletion strains, locus YLR039C, strain RIC1, active compounds read low 1.04 | S. cerevisiae deletion strains, locus YLR058C, strain SHM2, active compounds read low 1 | S. cerevisiae deletion strains, locus YLR102C, strain apc9, active compounds read low 1.02 | S. cerevisiae deletion strains, locus YLR221C, strain rsa3, active compounds read low 0.967 | S. cerevisiae deletion strains, locus YLR258W, strain gsy2, active compounds read low 0.996 | S. cerevisiae deletion strains, locus YLR262C, strain YPT6 (second series), active compounds read low 1.06 | S. cerevisiae deletion strains, locus YLR262C, strain YPT6, active compounds read low 1.01 | S. cerevisiae deletion strains, locus YLR268W, strain sec22, active compounds read low 1.01 | S. cerevisiae deletion strains, locus YLR320W, strain mms22, active compounds read low 0.938 | S. cerevisiae deletion strains, locus YLR330W, strain CHS5, active compounds read low 1.01 | S. cerevisiae deletion strains, locus YLR342W, strain FKS1 (second series), active compounds read low 0.995 | S. cerevisiae deletion strains, locus YLR342W, strain FKS1, active compounds read low 0.987 | S. cerevisiae deletion strains, locus YLR357W, strain rsc2, active compounds read low 0.923 | S. cerevisiae deletion strains, locus YLR370C, strain arc18, active compounds read low 0.988 | S. cerevisiae deletion strains, locus YLR371W, strain rom2, active compounds read low 1.02 | S. cerevisiae deletion strains, locus YLR384C, strain iki3, active compounds read low 0.99 | S. cerevisiae deletion strains, locus YLR418C, strain cdc73, active compounds read low 0.937 | S. cerevisiae deletion strains, locus YML016C, strain PPZ1, active compounds read low 1.01 | S. cerevisiae deletion strains, locus YML032C, strain rad52, active compounds read low 1 | S. cerevisiae deletion strains, locus YML120C, strain ndi1, active compounds read low 1 | S. cerevisiae deletion strains, locus YML124C, strain tub3, active compounds read low 1.02 | S. cerevisiae deletion strains, locus YMR058W, strain fet3, active compounds read low 0.943 | S. cerevisiae deletion strains, locus YMR078C, strain ctf18, active compounds read low 1.03 | S. cerevisiae deletion strains, locus YMR125W, strain sto1, active compounds read low 1 | S. cerevisiae deletion strains, locus YMR129W, active compounds read low 0.986 | S. cerevisiae deletion strains, locus YMR205C, strain PFK2, active compounds read low 0.943 | S. cerevisiae deletion strains, locus YMR223W, strain ubp8, active compounds read low 0.976 | S. cerevisiae deletion strains, locus YMR231W, strain pep5, active compounds read low 0.98 | S. cerevisiae deletion strains, locus YMR307W, strain GAS1, active compounds read low 0.82 | S. cerevisiae deletion strains, locus YNL067W, strain RPL9B, active compounds read low 0.996 | S. cerevisiae deletion strains, locus YNL071W, strain lat1, active compounds read low 0.963 | S. cerevisiae deletion strains, locus YNL183C, strain NPR1, active compounds read low 1.02 | S. cerevisiae deletion strains, locus YNL209W, strain ssb2, active compounds read low 0.999 | S. cerevisiae deletion strains, locus YNL233W, strain BNI4, active compounds read low 0.994 | S. cerevisiae deletion strains, locus YNL248C, strain rpa49, active compounds read low 0.971 | S. cerevisiae deletion strains, locus YNL250W, strain rad50, active compounds read low 1.03 | S. cerevisiae deletion strains, locus YNL271C, strain bni1, active compounds read low 1.01 | S. cerevisiae deletion strains, locus YNL298W, strain CLA4, active compounds read low 1.02 | S. cerevisiae deletion strains, locus YNL307C, strain MCK1, active compounds read low 1.02 | S. cerevisiae deletion strains, locus YNL322C, strain KRE1 (second series), active compounds read low 0.99 | S. cerevisiae deletion strains, locus YNR049C, strain mso1, active compounds read low 0.998 | S. cerevisiae deletion strains, locus YNR052C, strain pop2, active compounds read low 1.02 | S. cerevisiae deletion strains, locus YOL012C, strain htz1 0.754 | S. cerevisiae deletion strains, locus YOL147C, strain pex11, active compounds read low 1.01 | S. cerevisiae deletion strains, locus YOR001W, strain rrp6, active compounds read low 1 | S. cerevisiae deletion strains, locus YOR061W, strain CKA2, active compounds read low 1.01 | S. cerevisiae deletion strains, locus YOR069W, strain VPS5, active compounds read low 1.01 | S. cerevisiae deletion strains, locus YOR070C, strain gyp1, active compounds read low 0.989 | S. cerevisiae deletion strains, locus YOR080W, strain dia2, active compounds read low 0.987 | S. cerevisiae deletion strains, locus YOR083W, strain WHI5, active compounds read low 0.986 | S. cerevisiae deletion strains, locus YOR106W, strain vam3, active compounds read low 0.94 | S. cerevisiae deletion strains, locus YOR136W, strain idh2, active compounds read low 1.01 | S. cerevisiae deletion strains, locus YOR144C, strain elg1, active compounds read low 1.02 | S. cerevisiae deletion strains, locus YOR184W, strain ser1, active compounds read low 0.972 | S. cerevisiae deletion strains, locus YOR231W, strain MKK1, active compounds read low 1.13 | S. cerevisiae deletion strains, locus YOR265W, strain rbl2, active compounds read low 0.995 | S. cerevisiae deletion strains, locus YOR270C, strain vph1, active compounds read low 0.915 | S. cerevisiae deletion strains, locus YOR290C, strain snf2, active compounds read low 0.984 | S. cerevisiae deletion strains, locus YOR316C, strain cot1, active compounds read low 1.02 | S. cerevisiae deletion strains, locus YPL051W, strain arl3, active compounds read low 0.984 | S. cerevisiae deletion strains, locus YPL055C, strain LGE1, active compounds read low 0.973 | S. cerevisiae deletion strains, locus YPL078C, strain atp4, active compounds read low 0.996 | S. cerevisiae deletion strains, locus YPL106C, strain sse1, active compounds read low 0.93 | S. cerevisiae deletion strains, locus YPL240C, strain hsp82, active compounds read low 0.996 | S. cerevisiae deletion strains, locus YPL256C, strain CLN2, active compounds read low 1.07 | S. cerevisiae deletion strains, locus YPR119W, strain clb2, active compounds read low 1.02 | S. cerevisiae deletion strains, locus YPR141C, strain kar3, active compounds read low 1.05 | S. cerevisiae deletion strains, locus YPR163C, strain tif3, active compounds read low 1.01 | S. cerevisiae deletion strains, locus YPR167C, strain met16, active compounds read low 1 | S. cerevisiae deletion strains, strain wtn01, active compounds read low 0.981 | S. cerevisiae strains, strain wild type, active compounds read low 0.968
active: S. cerevisiae deletion strains, locus YLR113W, strain HOG1, active compounds read low 1.19 [resistant]
